WRN helicase inh: blocks human WRN helicase; Q14191; WRN helicase unwinding, fluorescent forked duplex, kinetic; Potency, µM (highest dose often 114 µM), actives largely listed as inhibitors; 360,000 compounds, 0.46% hits; note: nearly all actives have a fitted effect of over 55% in size
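Enzyme (20 nM final) and test compound sit together 15 min at room temperature before substrate addition. Substrate is a single-forked duplex oligonucleotide (100 nM) labelled with fluorophore and quencher, with 2 mM ATP; helicase unwinding raises red fluorescence, read kinetically.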
PI5P4Ka inh: inhibitors of human PI5P4K alpha; P48426; PI5P4Kalpha enzyme, ADP-Glo luminescence, 60 min; stronger effect = lower value; max response, %; 330,000 compounds, 1.2% hits; AID 652105; active = max response of -50% or lower; inconclusive = between -30% and -50%; inactive = -30% or higher; note: value at the top dose of about 77 µM
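ADP-Glo luminescence end-point after a 60 min room-temperature kinase reaction. PI5P4Kalpha and substrate in HEPES pH 7.4 buffer with EGTA, 0.1% CHAPS and 5% DMSO; ATP at 5 microM final.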
POLK inh: inhibitors of human DNA polymerase kappa. Q9UBT6. Potency, µM (series often up to 107 µM), usual class: inhibitors. 400,000 compounds, 0.53% hits. purified Pol kappa, fluorescent DNA synthesis assay, 10 min
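First, compounds were pin-transferred onto 10 nM Pol kappa. After 15 min at room temperature, substrate was added to 50 nM final. Fluorescence was then measured kinetically at 0 and 10 min.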
Pol eta inh-1: inhibitors of human DNA polymerase eta; Q9Y253; recombinant Pol eta, fluorescent DNA replication assay; Potency, µM (doses to about 114 µM), most hits filed as inhibitors; 390,000 compounds, 1.2% hits; AID 588591
Target sequence (Q9Y253 whole entry, looked up): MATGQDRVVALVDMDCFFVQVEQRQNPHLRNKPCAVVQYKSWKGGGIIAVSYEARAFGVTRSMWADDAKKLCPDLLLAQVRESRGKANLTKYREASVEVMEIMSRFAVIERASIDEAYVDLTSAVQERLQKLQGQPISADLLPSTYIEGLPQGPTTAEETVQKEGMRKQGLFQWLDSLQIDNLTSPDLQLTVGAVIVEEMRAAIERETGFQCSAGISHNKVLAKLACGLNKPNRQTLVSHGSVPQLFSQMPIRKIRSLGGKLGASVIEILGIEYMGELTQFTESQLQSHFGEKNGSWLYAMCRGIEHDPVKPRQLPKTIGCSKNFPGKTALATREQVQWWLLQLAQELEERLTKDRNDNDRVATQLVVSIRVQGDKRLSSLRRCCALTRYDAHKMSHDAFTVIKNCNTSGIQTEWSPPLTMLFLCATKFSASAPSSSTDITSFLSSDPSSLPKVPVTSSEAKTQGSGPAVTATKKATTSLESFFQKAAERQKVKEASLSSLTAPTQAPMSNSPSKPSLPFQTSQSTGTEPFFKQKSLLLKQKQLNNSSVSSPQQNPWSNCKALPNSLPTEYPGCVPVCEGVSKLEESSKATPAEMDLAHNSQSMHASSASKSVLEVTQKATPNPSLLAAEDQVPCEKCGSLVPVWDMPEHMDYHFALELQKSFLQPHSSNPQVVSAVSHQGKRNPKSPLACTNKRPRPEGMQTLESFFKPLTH
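Pol eta (10 nM) was preincubated with compounds for 15 min at room temperature, after which fluorescent replication substrate (50 nM final) was added to start the reaction. Fluorescence was read kinetically at 0 and 10 min.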
Pol beta inh: blocks human DNA polymerase beta activity; AID 485314; Potency, µM (highest dose often 114 µM), hits mostly inhibitors; Pol beta primer extension/strand displacement, fluorescence kinetic; P06746; 340,000 compounds, 1.3% hits
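Kinetic readout of DNA synthesis with strand displacement by Pol beta. Compound and 10 nM enzyme sit 15 min at room temperature; 50 nM substrate starts the reaction, read immediately and at 10 min.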
Pol iota inh: DNA polymerase iota (human) inhibition; AID 588590; Pol iota fluorescent replication assay, 10 min; Q9UNA4; 390,000 compounds, 1% hits; Potency, µM (doses to about 115 µM), hits mostly inhibitors
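Fluorescent replication assay read twice, at 0 min and 10 min after adding 50 nM (final) substrate. Enzyme (10 nM) and compounds were first incubated 15 min at room temperature; enzyme-free buffer wells were negative controls.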
BAZ2B inh: confirmation of human BAZ2B bromodomain inhibitors; shares compounds with POLK inh; AlphaScreen BAZ2B / biotin-H3K14Ac peptide displacement; Potency, µM, actives largely listed as inhibitors; 25 compounds, 100% hits; calls by dose curve
BAZ2B bead ctr: AlphaScreen signal interference, BAZ2B hit counter-screen; shares compounds with POLK inh; Potency, µM (series often up to 57.1 µM), hits mostly inhibitors; 25 tested, under 10 active; AlphaScreen biotin-His6 peptide bead counterscreen, signal decrease;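 active = clear concentration-dependent signal drop in the bead assay lacking the target, so a primary-screen artifact; inconclusive = weak, partial or single-dose response; inactive = no response, so a real primary hit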
PGK validate: blocks T. brucei phosphoglycerate kinase; shares compounds with POLK inh; AID 686980; 500 compounds, 79% hits; TbPGK coupled GAPDH assay, Kinase-Glo luminescence; Potency, µM (titrated, usually from 57.5 µM), actives largely listed as inhibitors; note: nearly all actives have a fitted effect of over 65% in size
POLI cherry-pick: Human Pol iota inhibitor confirmatory assay | shares compounds with POLK inh | Pol iota primer extension, TAMRA/BHQ fluorescence | Potency, µM, actives largely listed as inhibitors | 1,500 compounds, 77% hits
Pol eta inh-2: Pol eta (human) inhibition, cherry-pick confirmation; shares compounds with Pol eta inh-1; Pol eta primer extension, TAMRA/BHQ fluorescence, 10 min; Potency, µM, most hits filed as inhibitors; 2,600 compounds, 64% hits; AID 720502
Each line names hits and unclear results; the compound was inactive in the other large screens (follow-up assays come after a bar, where shown). Compounds with a hit are over-represented: about 2.8% of the library has one in this group of screens. Unless noted, calls come from the whole dose curve; as a rule, active = well fitted curve in the direction sought with a large enough effect; inconclusive = small, poorly fitted or top-dose-only effect, or another doubt; inactive = no such curve, though single readings can be large; an effect the other way counts as inactive or inconclusive.

C=C(C)C(=O)Nc1cccc(C2=NOC3(C2)C[C@@H](C(N)=O)N(C(=O)C2(C)CC2)C3)c1 (stereo not given in full)	WRN helicase inh inconclusive, POLK inh 45µM, Pol eta inh-1 3.2µM, Pol beta inh 1.1µM, Pol iota inh 50µM | BAZ2B inh 1.3 | BAZ2B bead ctr inconclusive | PGK validate inconclusive | POLI cherry-pick inconclusive | Pol eta inh-2 9.5
COc1cc2c(ccc3c4cc(OC)c(OC)cc4c[n+](C)c23)cc1O	WRN helicase inh inconclusive, POLK inh 32µM, Pol eta inh-1 inconclusive, Pol iota inh inconclusive (no result: Pol beta inh) | POLI cherry-pick 19
Cc1cc(/C=C2\C(=O)NC(=O)N(Cc3ccccc3Cl)C2=O)c(C)n1-c1ccc(C(=O)O)cc1	WRN helicase inh 56µM, PI5P4Ka inh -52, POLK inh 50µM, Pol eta inh-1 10µM, Pol beta inh 16µM, Pol iota inh 8.9µM | POLI cherry-pick 21 | Pol eta inh-2 24
C[C@]12C/C(=C/O)C(=O)C[C@@H]1CC[C@@H]1[C@@H]2CC[C@@]2(C)[C@H]1CC[C@]2(C)O	none (no result: WRN helicase inh, PI5P4Ka inh, Pol eta inh-1, Pol beta inh, Pol iota inh)
Cc1ccc(N2C(=O)NC(=O)/C(=C/c3ccc(-c4ccc(C(=O)O)c(Cl)c4)o3)C2=O)cc1	WRN helicase inh inconclusive, PI5P4Ka inh inconclusive, Pol eta inh-1 8.9µM, Pol beta inh 14µM, Pol iota inh 20µM | POLI cherry-pick inconclusive | Pol eta inh-2 30
O=C1NC(=O)N(c2ccccc2)C(=O)/C1=C/c1ccc2c(c1)Cc1ccccc1-2	none (no result: WRN helicase inh, PI5P4Ka inh, POLK inh, Pol eta inh-1, Pol iota inh)
CN1CC[C@@]2(C)c3cc(O)ccc3N(C)[C@@H]12	Pol eta inh-1 inconclusive, Pol iota inh 10µM (no result: Pol beta inh) | POLI cherry-pick 60 | Pol eta inh-2 inconclusive
Cn1c(=O)oc2cc(S(=O)(=O)Nc3cccc([N+](=O)[O-])c3)ccc21	none
O=C(CN1CCCC1)c1ccccc1	none (no result: WRN helicase inh, PI5P4Ka inh, Pol eta inh-1, Pol beta inh)
CN(C(=O)Cc1ccc(Cl)c(Cl)c1)[C@H](CN1CCCC1)c1cccc(N=C=S)c1	none (no result: WRN helicase inh, PI5P4Ka inh, Pol eta inh-1, Pol beta inh, Pol iota inh)
CCOP(=S)(OCC)Oc1cc(C)nc(N(CC)CC)n1	none (no result: WRN helicase inh, PI5P4Ka inh, Pol eta inh-1, Pol beta inh, Pol iota inh)
C=C(C)C(=O)Nc1cccc(C2=NOC3(C2)C[C@H](C(N)=O)N(C(=O)COc2ccc(Cl)cc2)C3)c1 (stereo not given in full)	WRN helicase inh inconclusive, PI5P4Ka inh inconclusive, POLK inh 18µM, Pol eta inh-1 7.9µM, Pol beta inh 4.5µM, Pol iota inh 45µM | BAZ2B inh 5.6 | BAZ2B bead ctr inactive | POLI cherry-pick 17 | Pol eta inh-2 8.5
Cc1cc(N2CCCC2)ccc1C=C(C#N)C#N	WRN helicase inh inconclusive
Cc1nc(N2CCCCC2)c2ccsc2n1	none | BAZ2B inh 10 | BAZ2B bead ctr inconclusive
CC1CCN(S(=O)(=O)c2ccc(NN=C(C#N)C#N)cc2)CC1	none (no result: WRN helicase inh, PI5P4Ka inh, POLK inh, Pol eta inh-1, Pol iota inh)
C/C(CC(=O)Nc1ccc(Cl)cn1)=N\NC(=O)Cc1cccs1	none
CC1[C@H]2Cc3ccc(O)cc3[C@]1(C)CCN2C (stereo not given in full)	none (no result: Pol beta inh)
O=C(CSc1nc(-c2ccc(F)cc2)nc2c1Cc1ccccc1O2)Nc1cccc(C(=O)O)c1	WRN helicase inh inconclusive, PI5P4Ka inh inconclusive, POLK inh 8.9µM, Pol eta inh-1 10µM, Pol beta inh 2.8µM, Pol iota inh 5.6µM | BAZ2B inh 28 | BAZ2B bead ctr inactive | PGK validate 1.6µM | POLI cherry-pick 3.4 | Pol eta inh-2 76
Cc1ccc(-c2nnc(C)c(N3CCCC3)n2)cc1	none
CCn1c(C)c(C(=O)Nc2ccc(OC)cc2)c2cc(OC)ccc21	none

Screening data from PubChem BioAssay.
